High-throughput results deposited in PubChem by The Scripps Research Institute Molecular Screening Center.
Most compounds without a hit are left out; they make up all but 3.5% or so of the library.
MITF inh: inhibitors of human MITF; AID 1259374; AlphaScreen MITF homodimerization, bead proximity signal; hit rate 0.91% among 650,000; inhibition, % at 2.6 µM; O75030; in the data active means inhibition above about 50%
TEAD-YAP inh: TEAD-YAP interaction inhibition | HEK-TIYL cells, TEAD-Gal4/YAP UAS-luciferase luminescence | inhibition, % at 9.12 µM | hit rate 1.4% among 640,000; in the data active means inhibition above about 32%
GPR151 ag: human GPR151 activation. PathHunter beta-arrestin GPR151 cells, luminescence. activation, % at 11.2 µM. hit rate 1% among 650,000. AID 1508602; in the data active means activation above about 4.9%
FBW7 act: human FBW7 E3 ligase activation, primary screen. normalized activity (activation), % at 26.1 µM. AlphaScreen FBW7–phospho-cyclin E peptide binding, activator screen. hit rate 0.13% among 650,000; in the data active means normalized activity above about 1.9%;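 further: purified mutant Fbw7 with reduced substrate affinity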
GPR151 conf act: human GPR151 activation, confirmation screen; shares compounds with GPR151 ag; GPR151 PathHunter beta-arrestin cells, luminescence, 90 min; % of EA-reagent control over plate median; activation, % at 11.2 µM; 6,700 tested, under 10 active; AID 1508609;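 active means mean percent activation across replicates above the confirmation screen cutoff of 4.91%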
GPR119 counter: activates human GPR119 in a GPR151 counter-screen | GPR119 PathHunter beta-arrestin cells, luminescence, 90 min; 0 = compound-well median, 100 = enzyme-acceptor control | activation, % at 11.2 µM | AID 1508611 | shares compounds with GPR151 ag | hit rate 0.3% among 6,700;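 active means mean percent activation in the counterscreen above 29.09%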;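 further: counterscreen on off-target GPR119 to flag nonselective hits from the GPR151 activator screen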
Target sequence (Q8TDV5 whole entry, looked up): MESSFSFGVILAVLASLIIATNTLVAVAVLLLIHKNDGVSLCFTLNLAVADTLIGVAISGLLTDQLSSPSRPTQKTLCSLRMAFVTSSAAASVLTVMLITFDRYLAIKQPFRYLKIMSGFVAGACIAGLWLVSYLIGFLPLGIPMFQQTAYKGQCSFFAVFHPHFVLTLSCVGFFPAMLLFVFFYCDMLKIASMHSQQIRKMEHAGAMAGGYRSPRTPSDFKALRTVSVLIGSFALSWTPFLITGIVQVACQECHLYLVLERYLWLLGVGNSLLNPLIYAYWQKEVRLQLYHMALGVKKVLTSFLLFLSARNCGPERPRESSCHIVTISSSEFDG
Large screens that a line does not name were inactive (follow-up assays come after a bar, where shown); ! = repeats disagree.

COc1ccc(-c2nnc(SCC(=O)c3cc(C)n(CC4CCCO4)c3C)o2)cc1 (centres undefined)	GPR151 ag 4.9 | GPR151 conf act inactive | GPR119 counter inactive
COc1ccc(C(=O)N2CCN(CC3CC=CCC3)CC2)cc1OC (centres undefined)	none
COc1cccc(/C(O)=C2/C(=O)C(=O)N(c3ccccn3)C2c2cccc([N+](=O)[O-])c2)c1 (centres undefined)	none
O=C(c1ccc2cc[nH]c2c1)N1CCOc2ccc(C(O)c3ccccn3)cc2C1 (centres undefined)	none
CCOC(=O)CNS(=O)(=O)Cc1ccccc1	GPR151 ag 6.8 | GPR151 conf act inactive | GPR119 counter inactive
Cc1ccc(S(=O)(=O)N/N=C/c2cc([N+](=O)[O-])ccc2O)cc1[N+](=O)[O-]	none
O=C(CCCc1ccccc1)Nc1ccccc1	none
COc1cc(C(=O)N2N=C(c3ccc4ccccc4c3)CC2c2ccccc2)cc(OC)c1OC (centres undefined)	none
Cc1cc2ncn(-c3ncnc4sc5c(c34)CCCC5)c2cc1C	GPR151 ag 4.9 | GPR151 conf act inactive | GPR119 counter inactive
Cc1ccc(NC(=O)c2noc(-c3ccccc3)n2)cc1	none
O=c1cc(CN2CCN(c3cccc(Cl)c3)CC2)occ1OCc1ccccc1	GPR151 ag 6.8 | GPR151 conf act inactive | GPR119 counter inactive
COC(=O)c1cc(OC)c(OC)cc1NC(=O)/C=C/c1ccccc1	none
C=CCC1(CC=C)CCCCN1C(=O)CC1C(=O)NCCN1Cc1ccccc1OC (centres undefined)	none
Cc1ccc(NC(=O)c2ccccc2Cl)c(C(=O)O)c1	none
CC(=O)c1cc(F)c(N2CCN(C(=O)c3cc(F)c(F)cc3[N+](=O)[O-])CC2)cc1C	GPR151 ag 5.3 | GPR151 conf act inactive | GPR119 counter inactive
O=c1ccn([C@@H]2O[C@H](COP(=O)(O)OP(=O)(O)O)[C@@H](O)[C@H]2O)c(=O)[nH]1	GPR151 ag 5.1 | GPR151 conf act inactive | GPR119 counter inactive
O=C(Nc1nnc(N2CCCC2)s1)Nc1ccc(Br)cc1F	GPR151 ag 5.6 | GPR151 conf act inactive | GPR119 counter inactive
Nc1ncnc(Nc2ccc(Nc3ccccc3)cc2)c1[N+](=O)[O-]	GPR151 ag 8.7 | GPR151 conf act inactive | GPR119 counter inactive
CNC(=O)CCC(=O)N1CCOc2ccc(Cl)cc21	GPR151 ag 7.2 | GPR151 conf act inactive | GPR119 counter inactive
COCCNCCOc1ccc(C)cc1C	GPR151 ag 8.1 | GPR151 conf act inactive | GPR119 counter inactive
C/C(=N\NC(=O)c1n[nH]c2c1CCC2)c1ccc(N)cc1	none
C=C(C)Cn1c(N2CCC(C)CC2)nc2c1c(=O)n(C)c(=O)n2C	none
O=C(NCCN1CCOCC1)c1ccc2c(c1)ncn2-c1ccc(F)cc1F	GPR151 ag 5.4 | GPR151 conf act inactive | GPR119 counter inactive
Cc1ccc(NC(=O)CCC(=O)OC2CCC(C(C)(C)C)CC2)cc1 (centres undefined)	none
O=C1NCC2=C1C(c1ccccc1)Nc1ccccc1N2 (centres undefined)	none
O=C(Nc1ccc(Br)cc1)c1nn2c(c1Br)NC(c1cccs1)CC2C(F)(F)F (centres undefined)	none
Cc1cc(NCc2ccccc2)nc(-c2ccccc2)n1	GPR151 ag 5.2 | GPR151 conf act inactive | GPR119 counter inactive
COC(=O)C1=CN(Cc2ccc(OC)cc2)C=C(C(=O)OC)C1c1ccc(C)s1	none
CCc1ccccc1NC(=S)N(Cc1cccc(Br)c1)CC1CCC(C(=O)O)CC1 (centres undefined)	GPR151 ag 7.9 | GPR151 conf act inactive | GPR119 counter inactive
CC(=O)C1=C(C)N(Cc2ccccc2)C(=O)N[C@H]1c1cccc(F)c1	GPR151 ag 6.9 (no result: TEAD-YAP inh) | GPR151 conf act inactive | GPR119 counter inactive
COc1ccc(C2CC(=O)C3=C(C2)NC(C)=C(C(=O)OC2CCCC2)C3c2ccccc2C)cc1OC (centres undefined)	GPR151 ag 5.3 | GPR151 conf act inactive | GPR119 counter inactive
COc1ccccc1C(=O)Nc1ccc2nc(SCC(=O)N3CCc4ccccc43)sc2c1	none
CC(C)NC(=O)c1ccc2c(=O)n(Cc3ccc(Cl)cc3)c(=S)[nH]c2c1	GPR151 ag 6.1 | GPR151 conf act inactive | GPR119 counter inactive
NC(=O)c1c(NC(=O)Cn2nnc(-c3ccccc3Cl)n2)sc2c1CCCC2	GPR151 ag 6.4 | GPR151 conf act inactive | GPR119 counter inactive
O=S1(=O)N=C(N(CCO)/N=C/c2cccc(O)c2O)c2ccccc21	GPR151 ag 5.9 | GPR151 conf act inactive | GPR119 counter inactive
O=C(CCC1=NNC(=O)CC1)NCCN1Cc2ccccc2OC(c2ccccc2F)C1 (centres undefined)	none
COc1ccc(C(=O)NC(=S)N2CCOCC2)cc1	GPR151 ag 6.1 | GPR151 conf act inactive | GPR119 counter inactive
O=S(=O)(c1cccs1)N(c1cccc(F)c1)S(=O)(=O)c1cccs1	none
COc1cc(NC(=O)Nc2cccc(C(C)=O)c2)cc(OC)c1OC	none
CNC(=O)C1=C(C)NC(=S)NC1c1ccccc1OC (centres undefined)	GPR151 ag 9.5 | GPR151 conf act inactive | GPR119 counter inactive
CN(C)CC(C)(O)c1ccc2c(c1)CN(Cc1ccc3c(c1)OCCO3)CCO2 (centres undefined)	GPR151 ag 4.9 | GPR151 conf act inactive | GPR119 counter inactive
O=C(C1c2ccccc2C(=O)N2CCc3ccccc3C12)N1CCN(C2CCCCC2)CC1 (centres undefined)	GPR151 ag 12 | GPR151 conf act inactive | GPR119 counter inactive
CN1/C(=C\C=N\NC(=S)Nc2cccnc2)C(C)(C)c2ccccc21	GPR151 ag 7.4 | GPR151 conf act inactive | GPR119 counter inactive
O=C(Cn1nnc(-c2ccccc2Cl)n1)Nc1ccccc1C(F)(F)F	none
COc1cccc(C(=O)NNc2nc3c(C)cccc3s2)c1	none
COc1ccccc1NC(=O)CSc1nc2cc3c(cc2cc1C#N)OCO3	none
Cc1cc(C)cc(N(C(C)C(=O)O)S(C)(=O)=O)c1 (centres undefined)	GPR151 ag 5.5 | GPR151 conf act inactive | GPR119 counter inactive
O=C(C1CCC1)N1CCc2cc(S(=O)(=O)N3CCCc4ccccc43)ccc21	GPR151 ag 6.5 | GPR151 conf act inactive | GPR119 counter inactive
CC1Cc2cc(S(=O)(=O)CCC(=O)Nc3ccccc3Cl)ccc2N1C(=O)C1CC1 (centres undefined)	GPR151 ag 5.2 | GPR151 conf act inactive | GPR119 counter inactive
COc1ccc(CCNC(=O)CCc2nc3cccnc3n2-c2ccccc2)c(OC)c1	GPR151 ag 5.1 | GPR151 conf act inactive | GPR119 counter inactive
CNC(=O)CNC(=O)Nc1ccccc1OC	none
c1csc(-c2nnc(N3CCOCC3)c3ccccc23)c1	GPR151 ag 5.9 | GPR151 conf act inactive | GPR119 counter inactive
CCC(=O)C1=C(c2cccs2)N(C(=O)CC)n2c(nnc2-c2ccccc2)S1	none
